Our source for the Potency and outcome values is PubChem BioAssay (Tox21).

Several values for one entry are separate records, joined by “and”; a condition that tells them apart may be missing. Equal entries are not always repeated. Results filed as inconclusive are left out. Where a structure was tested more than once in an assay, its records may differ in their call. Activity calls are given as the source filed them. Unless noted, calls come from the whole dose curve; as a rule, active = well fitted curve in the direction sought with a large enough effect in the repeat runs; inconclusive = weak or mixed curves; inactive = no such curve, though single readings can be large; an effect the other way counts as inactive or inconclusive.

A short description of assay [1]: qHTS assay to identify small molecule antagonists of the estrogen receptor alpha (ER-alpha) signaling pathway using the BG1 cell line in the presence of 0.1 nM 17-beta-estradiol - cell viability counter screen (AID 1259241). Note: nearly all actives have a fitted effect of over 40% in size. The method, boiled down: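 Cytotoxicity counter-screen: live-cell protease activity measured by fluorescence (30 min reagent step) in the same wells. Cells were VM7Luc4E2 with endogenous ER-alpha and ERE-driven luciferase, treated 22 hr at 37C alongside 0.1 nM 17beta-estradiol final.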
A general note: qHTS replaces the single test concentration by a dilution series.

The nature of assay [2]: qHTS assay to identify small molecule antagonists of the androgen receptor (AR) signaling pathway using the MDA cell line in the presence of 0.5 nM R1881 - cell viability counter screen (AID 1259242). Note: nearly all actives have a fitted effect of over 45% in size. In short, it runs like this:
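qHTS format. MDA-kb2 (MMTV-luc, AR/GR responsive) + cpd + 0.5 nM R1881 final, 16 hr 37C/0% CO2 → CellTiter-Fluor 30 min → fluorescence intensity.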

Assay [3] addresses Estrogen receptor (Homo sapiens) (UniProt P03372). Briefly: qHTS assay to identify small molecule antagonists of the estrogen receptor alpha (ER-alpha) signaling pathway using the BG1 cell line in the presence of 0.1 nM 17-beta-estradiol (AID 1259244). Note: nearly all actives have a fitted effect of over 50% in size. The method, boiled down:
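Reporter is a stably transfected luciferase under four estrogen responsive elements in VM7Luc4E2 cells expressing native full-length ER-alpha; inhibition of 0.1 nM (final) 17beta-estradiol-driven signal over 22 h is read by luminescence.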

Assay [4] can be described thus: qHTS assay to identify small molecule HDAC inhibitors (AID 1259364).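 Note: wild-type HCT-116 cells with endogenous class I/II HDAC activity; top concentration of the series differs between compounds; nearly all actives have a fitted effect of over 45% in size.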 The method, boiled down:
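Quantitative high-throughput format: overnight-seeded HCT-116 cells got compounds for 2 hr at 37C; HDAC-Glo I/II reagent added, 30 min RT, luminescence measured.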

The nature of assay [5]: qHTS assay to identify small molecule HDAC inhibitors - cell viability counter screen (AID 1259365). Note: series mostly up to about 92 µM; nearly all actives have a fitted effect of over 50% in size. The method, boiled down: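 CellTiter-Glo luminescence (30 min, room temperature) reported viability after a 2 h compound exposure at 37 C. Cells: wild-type HCT-116, 1,500 per well, seeded the night before.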
A short description of assay [6]: qHTS assay to identify small molecule agonists of the sonic hedgehog signaling (Shh) pathway - cell viability counter screen (AID 1259366). Note: nearly all actives have a fitted effect of over 50% in size. The method, boiled down:
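Cytotoxicity counter screen: CellTiter-Fluor reagent added after 23 h compound exposure, then 1 h at 37C and fluorescence read. Cells were 3T3 Gli1-Luc, seeded 2,000 per well and dosed 4 h post-plating.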

Assay [7] can be described thus: qHTS assay to identify small molecule antagonists of the sonic hedgehog signaling (Shh) pathway - cell viability counter screen (AID 1259367). Note: nearly all actives have a fitted effect of over 55% in size. The method, boiled down: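 Viability was read by CellTiter-Fluor fluorescence in the same wells, reagent added 23 hr into compound treatment and incubated 1 hr at 37C. The 3T3 Gli1-Luc reporter cells (2,000/well) received conditioned medium after compound and ran 24 hr.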

Assay [8] in a line: qHTS assay to identify small molecule agonists of the sonic hedgehog signaling (Shh) pathway (AID 1259368; calls by dose curve;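 note: NIH/3T3-derived 3T3Gli1-Luc cells carrying a stable Gli1-driven firefly luciferase reporter; series mostly up to about 92 µM; nearly all actives have a fitted effect of over 15% in size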). The method, boiled down: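 Quantitative high-throughput format using a Gli1-driven firefly luciferase reporter line derived from NIH/3T3 cells. After a 24 hr compound treatment at 37 C and 5% CO2, luminescence reported Gli1 response element activity.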
Assay [9] is described as follows: qHTS assay to identify small molecule antagonists of the sonic hedgehog signaling (Shh) pathway (AID 1259369; calls by dose curve; note: nearly all actives have a fitted effect of over 45% in size; note: potency is the fitted concentration of half-maximal effect). The method, boiled down:
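Stable Gli1-Luc reporter NIH/3T3 clone; quantitative HTS in stimulated mode with conditioned medium. Luminescence measured after 24hr compound treatment at 37 C.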

In assay [10] the target is Estrogen receptor beta (Homo sapiens) (UniProt Q92731). Briefly: qHTS assay to identify small molecule agonists of the estrogen receptor beta (ER-beta) signaling pathway (AID 1259377; active = well fitted activation curve with a large enough effect in the signal ratio in the repeat runs, not every such curve was filed as active; the % refers to the signal ratio). In short, it runs like this: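 Ratiometric beta-lactamase FRET read-out came after 2 h substrate loading at room temperature. It followed 16 h compound treatment at 37C of GripTite HEK293T cells carrying a UAS-bla reporter, plated in 2% charcoal-stripped FBS medium.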

A short description of assay [11]: qHTS assay to identify small molecule agonists of the androgen receptor (AR) signaling pathway in the presence of an antagonist - cell viability counter screen (AID 1259379).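 Note: MDA-kb2 human breast cancer cells carrying an MMTV luciferase reporter; series mostly up to about 92 µM; nearly all actives have a fitted effect of over 25% in size.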 In short, it runs like this: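 Nilutamide-containing (3.0uM final) MDA-kb2 cultures, 3,000 cells/well, were treated with compounds across 15 concentrations. After 16 hr at 37C with no CO2, cell viability was determined by CellTiter-Fluor fluorescence in the luciferase assay wells.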

Assay [12] is described as follows: qHTS assay to identify small molecule agonists of the estrogen receptor beta (ER-beta) signaling pathway - cell viability counter screen (AID 1259380). Note: nearly all actives have a fitted effect of over 30% in size. Note: potency is the fitted concentration of half-maximal effect. The method, boiled down: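 Steps: plate ER-beta-UAS-bla HEK293T cells, rest 6 hr; add compounds in DMSO; incubate 16 hr at 37C, 5% CO2; add FRET substrate 2 hr; add CellTiter-Glo, wait 30 min at room temperature; read luminescence.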

A short description of assay [13]: qHTS assay to identify small molecule antagonists of the estrogen receptor beta (ER-beta) signaling pathway - cell viability counter screen (AID 1259382). Note: series mostly up to about 92 µM; nearly all actives have a fitted effect of over 55% in size. In short, it runs like this: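 Viability is scored by CellTiter-Glo luminescence (30 min, room temperature) in ER-beta-UAS-bla HEK293T wells already read for reporter fluorescence. Compound exposure lasts 16 hr at 37C alongside 1nM 17-beta-estradiol in charcoal-stripped serum medium.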

Assay [14] deals with Estrogen receptor (Homo sapiens) (UniProt P03372). Briefly: qHTS assay to identify small molecule agonists of the estrogen receptor alpha (ER-alpha) signaling pathway in the presence of an antagonist (AID 1259383; calls by dose curve; note: top concentration of the series differs between compounds; nearly all actives have a fitted effect of over 15% in size). In short, it runs like this:
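Readout was ERE-driven luciferase luminescence in VM7Luc4E2 cells, which express full-length ER-alpha endogenously. Compounds were tested at 15 concentrations for 22hr alongside 10.0nM ICI-182,780 (final concentration).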

Assay [15] is described as follows: qHTS assay to identify small molecule agonists or antagonists of the thyroid stimulating hormone receptor (TSHR) signaling pathway - wild type cell line counter screen (AID 1259384; calls by dose curve). The method, boiled down: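 Counter screen in untransfected Hek293: compounds (15-point titration, triplicate) plus phosphodiesterase inhibitor Ro20-1724 added after 18 h plating; 30 min RT. Intracellular cAMP via competitive d2/cryptate immunoassay, 1 h incubation.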

In assay [16] the target is Thyrotropin receptor (Homo sapiens) (UniProt P16473). Nature of the assay: qHTS assay to identify small molecule antagonists of the thyroid stimulating hormone receptor (TSHR) signaling pathway (AID 1259385; calls by dose curve; note: nearly all actives have a fitted effect of over 20% in size). The method, boiled down: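 Antagonist mode: compound-treated TSHR-expressing HEK293 cells were stimulated with 1.5 ng/mL TSH (final) in presence of Ro20-1724 for 30 min at RT. HTRF cAMP detection after 1 h; each compound tested at 15 concentrations, triplicate.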

Assay [17] in a line: qHTS assay to identify small molecule agonists of the estrogen receptor alpha (ER-alpha) signaling pathway in the presence of an antagonist - cell viability counter screen (AID 1259386).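 Note: series mostly up to about 92 µM; cells exposed to compounds for 22 h at 37 °C before the viability read; nearly all actives have a fitted effect of over 30% in size.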 In short, it runs like this:
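In this counter screen, compound effects on VM7Luc4E2 viability were tested in the presence of the antagonist ICI-182,780 at 10.0nM final. Compounds were dosed at 15 concentrations, exposure lasted 22hr, and the CellTiter-Fluor signal was read.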

The target of assay [18] is Estrogen receptor beta (Homo sapiens) (UniProt Q92731). Nature of the assay: qHTS assay to identify small molecule antagonists of the estrogen receptor beta (ER-beta) signaling pathway (AID 1259378; active = well fitted inhibition curve with a large enough effect in the signal ratio in the repeat runs, not every such curve was filed as active; the % refers to the signal ratio). The method, boiled down: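 Antagonist mode: compounds added to beta-lactamase reporter HEK293T ER-beta-UAS cells stimulated with E2 (1nM final), 16 hr at 37C. LiveBLAzer B/G FRET substrate, 2 hours room temperature, fluorescence read-out.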

Assay [19] has as its target Androgen receptor (Homo sapiens) (UniProt P10275). Briefly: qHTS assay to identify small molecule antagonists of the androgen receptor (AR) signaling pathway using the MDA cell line in the presence of 0.5 nM R1881 (AID 1259243). Note: nearly all actives have a fitted effect of over 50% in size. The method, boiled down:
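Antagonist mode quantitative HTS in MDA-kb2 MMTV-luciferase cells, agonist R1881 at 0.5 nM final, 16 hr exposure at 37C and 0% CO2, luminescent detection.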

Assay [20] can be described thus: qHTS assay to identify small molecule phospholipidosis (PLD) inducers (AID 1259344; active = well fitted curve in the direction sought with a large enough effect; an effect the other way counts as inactive or inconclusive). The method, boiled down: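 Phospholipid accumulation was scored by imaging: fixed, Hoechst-counterstained HepG2 cells stained with LipidTOX Red after 24 h compound exposure at 37 C. Read-outs were pit count and pit intensity per well or per cell, with amiodarone and DMSO controls.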

Estrogen receptor (Homo sapiens), sequence (P03372 whole entry, looked up): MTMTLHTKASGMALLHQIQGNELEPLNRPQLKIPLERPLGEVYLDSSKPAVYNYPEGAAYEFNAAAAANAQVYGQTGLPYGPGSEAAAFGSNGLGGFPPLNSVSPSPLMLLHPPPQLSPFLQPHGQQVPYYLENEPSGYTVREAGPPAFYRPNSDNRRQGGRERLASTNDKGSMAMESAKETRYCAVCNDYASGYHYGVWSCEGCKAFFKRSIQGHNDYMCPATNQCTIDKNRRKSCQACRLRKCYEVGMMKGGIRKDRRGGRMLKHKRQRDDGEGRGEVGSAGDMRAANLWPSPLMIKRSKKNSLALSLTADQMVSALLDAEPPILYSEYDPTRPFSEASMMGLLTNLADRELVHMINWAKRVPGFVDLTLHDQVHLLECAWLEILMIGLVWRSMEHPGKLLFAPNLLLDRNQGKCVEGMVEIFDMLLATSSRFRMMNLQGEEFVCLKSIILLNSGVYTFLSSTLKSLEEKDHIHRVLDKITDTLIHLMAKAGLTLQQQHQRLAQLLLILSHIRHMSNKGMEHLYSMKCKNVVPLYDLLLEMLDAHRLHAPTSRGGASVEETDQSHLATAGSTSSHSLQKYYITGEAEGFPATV
Thyrotropin receptor (Homo sapiens), sequence (P16473 whole entry, looked up): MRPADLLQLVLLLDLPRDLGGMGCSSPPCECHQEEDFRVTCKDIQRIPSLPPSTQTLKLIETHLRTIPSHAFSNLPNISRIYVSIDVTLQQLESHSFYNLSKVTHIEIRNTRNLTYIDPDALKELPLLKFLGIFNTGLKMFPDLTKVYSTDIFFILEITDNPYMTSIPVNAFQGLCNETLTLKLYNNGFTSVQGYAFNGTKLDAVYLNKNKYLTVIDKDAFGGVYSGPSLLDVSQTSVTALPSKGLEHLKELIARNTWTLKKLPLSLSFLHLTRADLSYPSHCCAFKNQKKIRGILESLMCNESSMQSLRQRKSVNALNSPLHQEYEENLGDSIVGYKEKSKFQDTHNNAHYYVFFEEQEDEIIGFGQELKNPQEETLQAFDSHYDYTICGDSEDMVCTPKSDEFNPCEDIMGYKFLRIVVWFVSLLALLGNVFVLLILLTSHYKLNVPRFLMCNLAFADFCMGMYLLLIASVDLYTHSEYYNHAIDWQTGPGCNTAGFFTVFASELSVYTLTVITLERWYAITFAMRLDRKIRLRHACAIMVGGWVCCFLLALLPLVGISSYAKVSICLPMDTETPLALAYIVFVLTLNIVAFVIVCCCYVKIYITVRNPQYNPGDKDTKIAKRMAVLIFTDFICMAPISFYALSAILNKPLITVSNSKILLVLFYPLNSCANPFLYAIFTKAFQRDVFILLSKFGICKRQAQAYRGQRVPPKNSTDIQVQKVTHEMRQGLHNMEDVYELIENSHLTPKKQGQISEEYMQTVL
Estrogen receptor beta (Homo sapiens), sequence (Q92731 whole entry, looked up): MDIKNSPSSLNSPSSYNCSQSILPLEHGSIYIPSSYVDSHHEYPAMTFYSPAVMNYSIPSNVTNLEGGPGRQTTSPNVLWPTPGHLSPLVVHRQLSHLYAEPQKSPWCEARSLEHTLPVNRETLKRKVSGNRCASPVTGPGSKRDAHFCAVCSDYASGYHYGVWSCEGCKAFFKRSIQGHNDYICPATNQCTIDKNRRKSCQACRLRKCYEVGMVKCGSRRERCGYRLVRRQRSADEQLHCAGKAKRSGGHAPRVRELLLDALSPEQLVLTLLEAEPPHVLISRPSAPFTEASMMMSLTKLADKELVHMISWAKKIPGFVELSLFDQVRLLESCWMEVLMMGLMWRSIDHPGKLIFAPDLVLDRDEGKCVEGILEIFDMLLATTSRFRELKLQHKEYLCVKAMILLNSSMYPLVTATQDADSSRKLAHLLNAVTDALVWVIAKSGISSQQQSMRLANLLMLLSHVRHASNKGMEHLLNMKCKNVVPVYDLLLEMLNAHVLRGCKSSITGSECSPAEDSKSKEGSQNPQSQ
Androgen receptor (Homo sapiens), sequence (P10275 whole entry, looked up): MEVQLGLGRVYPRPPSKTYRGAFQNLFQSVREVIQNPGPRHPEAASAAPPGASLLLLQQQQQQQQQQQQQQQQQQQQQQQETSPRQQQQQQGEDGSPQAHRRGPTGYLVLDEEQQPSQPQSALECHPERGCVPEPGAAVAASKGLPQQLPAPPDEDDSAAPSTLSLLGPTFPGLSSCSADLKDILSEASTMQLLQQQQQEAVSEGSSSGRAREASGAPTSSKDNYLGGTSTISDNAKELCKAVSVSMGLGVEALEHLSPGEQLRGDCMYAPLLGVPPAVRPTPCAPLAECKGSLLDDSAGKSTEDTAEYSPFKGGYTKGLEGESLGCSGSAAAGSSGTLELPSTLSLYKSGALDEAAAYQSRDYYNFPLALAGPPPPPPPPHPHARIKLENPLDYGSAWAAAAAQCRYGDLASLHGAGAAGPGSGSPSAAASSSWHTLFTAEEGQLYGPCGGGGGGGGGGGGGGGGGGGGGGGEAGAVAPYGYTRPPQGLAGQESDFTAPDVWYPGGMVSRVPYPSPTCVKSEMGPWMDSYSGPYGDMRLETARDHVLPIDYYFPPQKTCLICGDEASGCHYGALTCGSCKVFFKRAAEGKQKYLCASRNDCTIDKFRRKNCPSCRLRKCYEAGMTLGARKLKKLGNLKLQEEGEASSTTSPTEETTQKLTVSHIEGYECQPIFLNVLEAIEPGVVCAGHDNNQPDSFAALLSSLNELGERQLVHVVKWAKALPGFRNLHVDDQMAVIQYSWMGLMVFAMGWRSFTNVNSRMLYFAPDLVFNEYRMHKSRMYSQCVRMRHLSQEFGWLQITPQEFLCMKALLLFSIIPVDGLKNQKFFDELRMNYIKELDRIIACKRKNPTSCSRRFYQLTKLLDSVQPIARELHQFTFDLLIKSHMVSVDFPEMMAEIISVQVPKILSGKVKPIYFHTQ

In the case of `CC(=O)CC(=O)N(C)C`, the Potency entry in assay [1], in assay [2], in assay [3], in assay [4], in assay [5] and in assay [6] was “inactive” in each case. Also, the Potency result in assay [7], in assay [8], in [9], in assay [10], in [11] and in assay [12] was “inactive” throughout. Moreover, the Potency result in assay [13], in [14], in assay [15], in assay [16] and in assay [17] was “inactive” throughout.

On to `CCCCCCCCCCCCCC(=O)O`, for which the Potency entry in assay [1], in assay [2], in assay [3], in assay [4], in [5] and in assay [6] was “inactive” in each case. Further, the Potency result in assay [7], in assay [8], in assay [9], in [10], in [11] and in assay [13] was “inactive” each time. Further, the Potency result in assay [14], in assay [15], in assay [16] and in assay [17] was “inactive” throughout. Besides, in assay [12], the Potency is 43.1 µM (active) and 61.1 µM (active).

Take `NC(N)=S`: the Potency result in [1], in [2], in assay [3], in [4], in assay [5] and in assay [6] was “inactive” in each case. Further, the Potency result in [7], in assay [8], in assay [9], in assay [11], in assay [12] and in [13] was “inactive” in each case. Moreover, the Potency result in assay [14], in assay [15], in assay [16] and in assay [17] was “inactive” throughout.

With `CC(C)c1ccc(C(C)C)cc1`, the Potency result in assay [1], in assay [2], in [3], in assay [4], in assay [5] and in [6] was “inactive” throughout. The Potency result in [7], in [8], in [9], in assay [10], in assay [18] and in [11] was “inactive” throughout. Besides, the Potency entry in assay [12], in [13], in assay [14], in assay [15], in [16] and in assay [17] was “inactive” throughout.

Consider `N#CCC(=O)O`, for which the Potency entry in assay [1], in assay [2], in assay [3], in assay [4], in assay [5] and in assay [6] was “inactive” in each case. Also, the Potency entry in [7], in assay [8], in [10], in assay [18], in assay [11] and in assay [12] was “inactive” throughout. Further, the Potency result in assay [13], in assay [14], in [15], in [16] and in [17] was “inactive” throughout. For the same molecule, the Potency entry in assay [9] is “inactive and 54.5 µM (active)”.

As to `Nc1nc(N)c2nc(-c3ccccc3)c(N)nc2n1`, the Potency result in assay [1], in assay [2], in [19], in [3], in assay [4] and in assay [5] was “inactive” each time. The Potency entry in [7], in assay [8], in assay [11], in assay [13], in assay [14] and in assay [15] was “inactive” throughout. Moreover, the Potency entry in [16] and in [17] was “inactive” each time. In addition, the outcome in [20] was inactive. Besides, the Potency in [9] was 24.6 µM (active) and 30.6 µM (active); in assay [12], 69.4 µM (active) and inactive.

Turning to `OB(O)O`, the Potency result in assay [1], in [2], in assay [3], in [4], in assay [5] and in assay [6] was “inactive” each time. Moreover, the Potency result in [7], in assay [8], in [9], in assay [11], in assay [12] and in [13] was “inactive” throughout. Moreover, the Potency entry in assay [14], in assay [15], in assay [16] and in [17] was “inactive” each time. Moreover, in [20], the result was inactive.

On to `Cc1ccccc1Cl`, for which the Potency entry in assay [1], in assay [2], in assay [19], in [3], in assay [4] and in assay [5] was “inactive” throughout. Moreover, the Potency result in assay [6], in [7], in assay [8], in assay [9], in [11] and in assay [12] was “inactive” in each case. In addition, the Potency entry in assay [13], in assay [14], in assay [15], in [16] and in assay [17] was “inactive” throughout.
